# Pf growth 96h: Primary qHTS for delayed death inhibitors of the malarial parasite plastid, 96 hour incubation; Potency, µM (doses to about 28.7 µM), inactives show at the top dose activity change, negative = inhibition, hits mostly inhibitors; hit rate 6.9% among 320,000; P. falciparum luciferase reporter growth, 96 h
#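 Infected RBCs, 2% Hct / 0.05% parasitemia final; luciferase-reporter P. falciparum; cpd 96 h, 37 C, 5% CO2; luciferase detection reagent; luminescence.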
# Vaccinia mCherry: qHTS for Stage-Specific Inhibitors of Vaccinia Orthopoxvirus: mCherry Reporter Primary qHTS. hit rate 0.63% among 310,000. Potency, µM (top dose mostly 36.5 µM), without a hit: at the top dose activity change, negative = inhibition, most hits filed as inhibitors. AID 720579, 2013. Vaccinia virus mCherry reporter infection, fluorescence; calls by dose curve; tested in A549 cells; further: nearly all actives have a fitted effect of over 35% in size
# VACV Venus inh: qHTS for Stage-Specific Inhibitors of Vaccinia Orthopoxvirus: Venus Reporter Primary qHTS | Vaccinia virus Venus reporter expression, fluorescence | Potency, µM (titrated, usually from 36.5 µM), inactives show top-dose activity change, negative = inhibition, hits mostly inhibitors | hit rate 0.46% among 330,000 | AID 720580, 2013; calls by dose curve; tested in A549 cells; further: nearly all actives have a fitted effect of over 30% in size
# AMA1-RON2 inh: qHTS for Inhibitors of AMA1-RON; Towards Development of Antimalarial Drug Lead: Primary Screen. Plasmodium falciparum AMA1 (3D7) - RON2 peptide interaction. AlphaScreen AMA1-biotinylated RON2 peptide binding. Potency, µM (series often up to 58.2 µM), inactives show at the highest dose activity change, negative = inhibition, actives largely listed as inhibitors. hit rate 0.2% among 360,000. AID 720542, 2013;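 further: 0% = vehicle wells and -100% = peptide control; nearly all actives have a fitted effect of over 45% in size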
#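 AMA1 (3D7) with his tag at 25 nM final met compounds first, then biotinylated RON2 peptide at 25 nM; detection used donor plus acceptor beads, 10 µg/mL apiece, read by AlphaScreen after 30 min at room temperature.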
# Pf growth 48h: Primary qHTS for delayed death inhibitors of the malarial parasite plastid, 48 hour incubation; P. falciparum luciferase growth in erythrocytes, 48 h; Potency, µM (series often up to 28.7 µM), for inactives: top-dose activity change, negative = inhibition, hits mostly inhibitors; hit rate 5.9% among 310,000; AID 504832, 2011
#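 Read-out is firefly luciferase luminescence from an integrated reporter in P. falciparum, so falling signal marks reduced parasite growth. Infected erythrocytes were at 2% hematocrit and 0.1% parasitemia (final) in Albumax-supplemented RPMI 1640.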
# An asterisk follows results filed as active; i = inactive; ? = inconclusive; / = no result shown; [ ] = another dose, or the depositor's remark. Shown are actives, neighbours in structure and some others; about 8.7% of the full set was active somewhere. Unless noted, the call rests on the fitted dose curve; in most records, active means well fitted curve in the direction sought with a large enough effect; inconclusive means small, poorly fitted or top-dose-only effect, or another doubt; inactive means no such curve, though single readings can be large; an effect the other way counts as inactive or inconclusive. Unless noted, on the % scale 0 is the no-effect control and ±100 the full control effect; potency means the concentration at half of the fitted maximal effect.
SMILES,Pf growth 96h,Vaccinia mCherry,VACV Venus inh,AMA1-RON2 inh,Pf growth 48h
CCC(=O)N(Cc1cc(=O)[nH]c2ccccc12)c1ccccc1,-17.2%,-18.0%,-18.7%,-25.0%,-1.4%
O=c1c2ccccc2nc(C[n+]2ccccc2)n1-c1cccc(C(F)(F)F)c1,11.7µM*,-4.2%,5.6%,-13.7%,-18.4%
COc1ccccc1NC(=O)C(C)N1CCN(C/C=C/c2ccccc2)CC1 (centres undefined),17.3%,-24.8%,-16.4%,-6.3%,13.1µM*
O=C(NC1CC1)c1ccc2c(c1)N(Cc1ccccc1)CCS2,11.7µM*,/,/,-5.7%,-22.7%
COc1ccc(NC(=O)c2c(C)oc3ccc(O)c(CN4CCN(C)CC4)c23)cc1Cl,/,-16.9%,-6.0%,/,/
Cc1ccc(-n2cc(-c3ccccc3)c3c(NC4CCCC4)ncnc32)cc1,/,-16.3%,-5.9%,/,/
N#CCC(=O)Nc1ccc(C(=O)OCC(=O)NCCCc2ccccc2)cc1,1.17µM*,/,/,4.7%,-78.8%
COCCn1c(SCC(=O)c2ccccc2)nc2cc(C(=O)NC3CCCC3)ccc2c1=O,/,-2.1%,-4.9%,/,/
CCCCCNC(=O)c1ccc2c(=O)n(CC3CCCO3)c(=O)[nH]c2c1 (centres undefined),8.6%,-7.4%,-5.6%,-1.2%,1.31µM*
CC(C(=O)c1c[nH]c2ccccc12)N1CCc2ccccc2C1 (centres undefined),2.94µM*,i,-4.1%,0.0%,?
COc1ccc([C@H]2[C@H](C(=O)C(C)(C)C)N3N=Cc4ccccc4C3[C@]23N=C(c2ccccc2)OC3=O)cc1 (some centres undefined),9.28µM*,/,/,-5.3%,13.1µM*
COc1cc2cccc(OC)c(=O)c2c(O)c1OC,101.1%,i,-10.0%,-12.3%,58.0%
Cc1ccc(-c2ccc(=O)n(CC(=O)Nc3ccc(F)c(Cl)c3)n2)cc1C,/,-13.5%,-11.2%,/,/
CN1CCC(=C2c3ccccc3CCc3sccc32)CC1,-29.4%,?,-28.7%,-13.5%,15.1µM*
CCOC(=O)N1CCc2c(sc(NCc3cccs3)c2C(=O)Nc2cc(Cl)ccc2OC)C1,/,-11.8%,-10.6%,/,/
Cc1cccc(-c2nc3scc(CCNS(=O)(=O)c4ccc(F)c(C(F)(F)F)c4)n3n2)c1,/,-9.5%[7.34 µM],-7.6%[7.34 µM],/,/
O=C(Nc1ccc2nc(-c3ccccc3)[nH]c2c1)c1ccco1,-11.1%,-1.6%,-12.4%,12.3%,?
CN(CCCC(=O)Nc1ccccc1F)S(=O)(=O)c1ccc(F)cc1,1.8%,-8.2%,-2.4%,2.7%,0.3%
COc1ccccc1C(=O)Nc1nnc(SCc2cc(=O)c3ccccc3[nH]2)s1,/,-23.2%,-16.6%,/,/
COc1ccc(CN(Cc2ccccc2)C(=O)c2cccc(C#N)c2)cc1COc1ccc(NC(C)=O)cc1,/,-3.5%,-20.8%,/,/
Cn1c(SCC(=O)NC2CCCCC2)nnc1-c1cc2cc(Cl)ccc2o1,/,/,/,6.8%,/
NC(=O)C1Cc2ccccc2CN1C(=O)c1nn(Cc2ccccc2)c(=O)c2ccccc12 (centres undefined),5.86µM*,/,/,-8.0%,9.28µM*
Cc1nc(NC(=O)c2ccccc2)sc1C1(C)CC(c2ccccc2F)=NO1 (centres undefined),?,3.6%,0.7%,10.8%,?
Cc1ccc(NC(=O)Cn2c(=O)n(Cc3nc(C)no3)c(=O)c3cc4c(cc32)OCO4)c(C)c1,/,-8.6%,-12.4%,/,/
CN1Cc2cccnc2N(C)Cc2cc(Cl)ccc21,-14.0%,-3.7%,-25.4%,-26.4%,-25.4%
SMILES,Pf growth 96h,Vaccinia mCherry,VACV Venus inh,AMA1-RON2 inh,Pf growth 48h
CC1C(=O)N2CCCc3cc(NC(=O)C(=O)NCCc4ccccc4)cc1c32 (centres undefined),13.1µM*,-23.1%,-20.9%,-15.3%,?
Cc1nn(C)c(C)c1S(=O)(=O)N(CC(=O)Nc1ccc(F)cc1F)c1ccc(C(C)C)cc1,/,-15.3%,-13.3%,/,/
Cc1ccc(S(=O)(=O)N2CC(O)CC2C(=O)OCc2nc3sc(C)c(C)c3c(=O)[nH]2)cc1 (centres undefined),13.1µM*,-2.6%,1.1%,18.1%,11.7µM*
COc1cnc(-c2ccccn2)nc1N(C)c1ccccc1,0.928µM*,?,?,-70.4%,0.928µM*
O=C(CCS(=O)(=O)c1ccc(F)cc1)Nc1nnc(-c2cccs2)o1,1.5%,?,12.6µM*,74.4%,?
N#C/C(=C/c1cccs1)c1nc2ccccc2[nH]1,?,-13.3%,-16.9%,7.7%,?
CCN(CC)S(=O)(=O)c1cccc(NC(=O)/C=C/c2ccc([N+](=O)[O-])cc2)c1,?,-10.1%,-0.1%,-0.8%,-0.9%
CCCc1ccccc1OCCNC(C)=O,8.28µM*,-17.1%,-15.4%,-2.2%,-15.8%
CCc1ccccc1Nc1nc2ccccc2n2cnnc12,/,-2.1%,-22.8%,/,/
CO/N=C/C(C#N)=C/c1ccc(OC)cc1,85.7%,i,-4.1%,-2.3%,47.9%
CCOCN(C(=O)CSc1nc2ccccc2[nH]1)c1c(C)cccc1CC,/,-23.0%,-14.2%,/,/
O=c1cc(CNCCCO)c2ccccc2[nH]1,3.7µM*,/,13.7%,-8.5%,-0.3%
Cc1ccc(CNC(=O)C2CCCCN2S(=O)(=O)c2ccc(F)cc2)cc1 (centres undefined),/,-10.6%,-7.0%,/,/
COc1ccc(NS(=O)(=O)c2ccc3[nH]c(=O)ccc3c2)cc1OC,/,-11.1%,-1.8%,/,/
CC(=O)Cc1cc(O)c2ccccc2c1OC(=O)c1ccc(Br)cc1,5.86µM*,/,/,-6.7%,2.94µM*
COC(=O)CN(C)C(=O)c1ccccc1OC1CCN(S(C)(=O)=O)CC1,13.1µM*,i,-7.0%,5.0%,-35.7%
O=C(Nc1cccc2ccccc12)/C(=C/c1ccc([N+](=O)[O-])cc1)NC(=O)c1ccccc1,9.28µM*,/,/,-10.1%,?
CN(C)c1cccc(C(=O)N2CCC(c3ccncc3)CC2)c1,/,-17.7%,-22.8%,/,/
CC(C)[C@H]1C(=O)N2CCC[C@H]2[C@]2(O)O[C@](NC(=O)[C@@H]3C=C4c5cccc6[nH]cc(c56)C[C@H]4N(C)C3)(C(C)C)C(=O)N12,7.38µM*,-5.5%,11.2%,32.3%,5.86µM*
Cc1ccc(CNS(=O)(=O)c2cc3c(cc2C)NC(=O)CO3)cc1,4.15µM*,-9.6%,-10.8%,2.0%,?
O=C(Nc1ncccn1)c1cc(-c2cccc(Br)c2)nc2ccccc12,1.65µM*,-29.3%,-23.9%,-8.9%[11.6 µM],?

# Source: PubChem BioAssay (National Center for Advancing Translational Sciences (NCATS))
